Molecules are shown by their SMILES. Entries with a potency or affinity are not part of this list.

The record followed here is ChEMBL document CHEMBL4513146, “CO-ADD screening of Karazin Kharkiv National University (Ukraine) compounds”.

One experiment has as its system Staphylococcus aureus. To be noted: Concentration 32 ug.mL-1;; ASSAY_TEST Inhibition of Bacterial Growth; detection method Absorption (OD600); MEDIA CAMHB; plate type 384well; NBS; CORNING #3640; time 18 hr.
A further experiment deals with Escherichia coli. Conditions: Concentration 32 ug.mL-1;; ASSAY_TEST Inhibition of Bacterial Growth; detection method Absorption (OD600); MEDIA CAMHB; plate type 384well; NBS; CORNING #3640; time 18 hr.

In the case of `Cc1cccc(Oc2nccn3c(=O)n(CC(=O)N4CCN(c5ccc(F)cc5)CC4)nc23)c1C`, the figures for the Inhibition in the experiment on Staphylococcus aureus and in the experiment with Escherichia coli were 3.93% and -6.71%, respectively.
Taken in the same sequence, the figures for `CCC(C)NC(=O)Cn1nc2n(Cc3ccco3)c(=O)c3sccc3n2c1=O` (stereo not drawn) were 7.96% and 2.21%.
Taken in the same sequence, the figures for `Cc1cccc(CN(c2cc(C)cc(C)c2)S(=O)(=O)c2cccn3c(C)nnc23)c1` were 6.42% and -0.75%.
As for `COc1ccc(CNC(=O)CCc2nnc3ccc(-c4ccccc4)nn23)cc1OC`, the values for the Inhibition in the experiment on Staphylococcus aureus and with Escherichia coli were 1.5% and -2.82%, respectively.
On the same counts, the results for `COc1cc(NC(=O)C(C)Sc2nnc3c(=O)n(-c4cccc(OC)c4)ccn23)cc(OC)c1` (stereo not drawn) are -2.41% and -14.15%.
For the compound `Cc1ccc(N(CC(=O)OC(C)(C)C)S(=O)(=O)c2ccc3nnc(C)n3c2)cc1`, the Inhibition (usually the relative decrease from the control value, in per cent) in the experiment with Staphylococcus aureus is 2.37%; in the experiment on Escherichia coli, -3.61%.
For `COc1cccc(Oc2nccn3c(=O)n(CC(=O)Nc4cc(C)c(Cl)cc4OC)nc23)c1`, the Inhibition in the experiment on Staphylococcus aureus is reported as -12.26%; in the experiment on Escherichia coli, -0.57%.
Taken in the same sequence, the figures for `Cc1ccc(C)c(NC(=O)Cn2nc3n(C)c(=O)c4c(c(-c5ccccc5)cn4C)n3c2=O)c1` were -4.46% and -19.92%.
Turning to `COc1ccc(N(Cc2ccc(Cl)cc2)S(=O)(=O)c2ccc3nncn3c2)cc1`, the values for the Inhibition in the experiment on Staphylococcus aureus and with Escherichia coli were -6.81% and -4.15%, respectively.
Taken in the same sequence, the figures for `Cc1ccc(C)c(NC(=O)Cn2nc3c4cc(-c5ccc(C)c(C)c5)nn4ccn3c2=O)c1` were 4.52% and -6.72%.
On the same counts, the results for `COc1ccc2[nH]cc(C(=O)CSc3nnc4c(=O)n(-c5ccc(C)c(C)c5)ccn34)c2c1` are 17.24% and -2.44%.
On the same counts, the results for `Cc1cc2nn(CC(=O)Nc3ccc(F)cc3Cl)c(=O)n2c(Nc2ccccc2C)n1` are -3.09% and -11.67%.
As to `Cc1cccc(C)c1NC(=O)Cn1nc2c(SC3CCCCC3)nccn2c1=O`, the Inhibition is given as 9.56% in the experiment with Staphylococcus aureus and -6.16% in the experiment with Escherichia coli.
Taken in the same sequence, the figures for `CCc1ccc(NC(=O)Cn2nc3cc(C)nc(Nc4ccc(F)c(C)c4)n3c2=O)cc1` were 4.65% and -6.45%.
On the same counts, the results for `COc1ccccc1NC(=O)Cn1nc2c3cc(-c4ccc(Cl)cc4)nn3ccn2c1=O` are 5.68% and -3.99%.
On the same counts, the results for `Cc1cccc(C)c1NC(=O)Cn1c(=O)c2nnc(C(C)C)n2c2ccccc21` are 9.36% and 1.82%.
Regarding `O=C(Cn1nc2c3cc(-c4ccc(Cl)cc4)nn3ccn2c1=O)Nc1ccc2c(c1)OCCO2`, the Inhibition in the experiment on Staphylococcus aureus is recorded as -0.49%; with Escherichia coli, -1.57%.
With `COc1cccc(-c2nc(CSc3nc4ccccc4n4c(C(C)C)nnc34)c(C)o2)c1OC`, the results for the Inhibition in the experiment with Staphylococcus aureus and in the experiment on Escherichia coli were 5.27% and -1.56%, respectively.
On the same counts, the results for `COc1cccc(CN(c2ccc(F)c(F)c2)S(=O)(=O)c2ccc3nncn3c2)c1` are -3.79% and -13.18%.
As to `COc1ccc(C(=O)CSc2nnc3c(=O)n(-c4ccc(F)cc4)ccn23)cc1OC`, the figures for the Inhibition in the experiment with Staphylococcus aureus and in the experiment with Escherichia coli were 16.25% and -2.12%, respectively.
Turning to `CCOc1ccc(NC(=O)Cn2nc3c4c5c(sc4ncn3c2=O)CCCC5)cc1`, the values for the Inhibition in the experiment with Staphylococcus aureus and in the experiment with Escherichia coli were -17.71% and 0.82%, respectively.
Taken in the same sequence, the figures for `Cc1cc(NC(=O)Cn2nc3ccc(SC(C)(C)C)nn3c2=O)ccc1Br` were -0.85% and -5.34%.
On the same counts, the results for `COC(=O)c1cccc(NC(=O)Cn2nc3c(N4CCCCCC4)nccn3c2=O)c1` are -4.81% and -10.52%.
On the same counts, the results for `CCc1ccccc1Sc1nccn2c(=O)n(CC(=O)Nc3cc(Cl)c(OC)cc3OC)nc12` are -16.84% and -7.56%.
With `O=S(=O)(c1cccn2c(SCc3c(F)cccc3Cl)nnc12)N1CCCC1`, the Inhibition in the experiment on Staphylococcus aureus was found to be 5.67%; in the experiment on Escherichia coli, 0.4%.
Taken in the same sequence, the figures for `COc1cccc(-n2ccn3c(SCC#N)nnc3c2=O)c1` were 16.24% and 0.96%.
On the same counts, the results for `CC(C)CCn1c(=O)c2ccc(C(=O)NC3CCCC3)cc2n2c(=O)n(CC#N)nc12` are 11.46% and 0.05%.
As to `CCc1nnc2c(SCC(=O)Nc3ccc(Cl)cc3)nc3ccccc3n12`, the values for the Inhibition in the experiment with Staphylococcus aureus and in the experiment with Escherichia coli were 15.07% and 2.66%, respectively.
As for `O=c1c2sccc2n2c(=O)n(Cc3cccc(C(F)(F)F)c3)nc2n1Cc1cccs1`, the Inhibition is 22.09% in the experiment on Staphylococcus aureus and 2.86% with Escherichia coli.
As for `Cc1ccc(-c2ccc3nn(Cc4ccc(Cl)cc4)c(=O)n3n2)cc1C`, the results for the Inhibition in the experiment with Staphylococcus aureus and with Escherichia coli were -1.51% and -5.81%, respectively.
Taken in the same sequence, the figures for `Cc1c(Cl)cccc1NC(=O)Cn1nc2c(SCc3ccccc3)nccn2c1=O` were 2.18% and -6.95%.
For `Cc1ccc(-c2ccc3nn(Cc4c(F)cccc4Cl)c(=O)n3n2)cc1`, the results for the Inhibition in the experiment with Staphylococcus aureus and in the experiment with Escherichia coli were 14.3% and -0.36%, respectively.
As for `COc1cccc(Sc2nc3ccccc3n3c(=O)n(CC(=O)Nc4ccccc4)nc23)c1`, the Inhibition was -1.75% with Staphylococcus aureus and -6.94% in the experiment with Escherichia coli.
Taken in the same sequence, the figures for `COc1cccc(Oc2nccn3c(=O)n(CC(=O)Nc4ccc5c(c4)OCCO5)nc23)c1` were 9.52% and -8.9%.
